Shown are actives, neighbours in structure and some others; about 19% of the full set was active somewhere.
TDP1 cell CPT – DT40-hTDP1 cell growth loss with CPT | chicken DT40 Tdp1-/-;hTDP1 cells + 20 nM CPT, ATP luminescence, 48 h | Potency, µM (series often up to 46.2 µM), for the others: at the top dose activity change, negative = growth inhibition, hits mostly inhibitors | hit rate 12% among 420,000 | AID 686979; note: potency is the fitted concentration of half-maximal effect; nearly all actives have a fitted effect of over 55% in size
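Cell growth measured by CellTiter-Glo luminescence after a minimum 48 h, 37 C compound exposure with 20 nM CPT in Tdp1-knockout DT40 cells stably expressing hTDP1, seeded 400/well; qHTS titration format.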
HT1080 IDH1KD tx – kills HT-1080 cells with IDH1 knockdown; HT-1080 IDH1 knockdown viability, ATP luminescence, 48 h; Potency, µM (highest dose often 46.1 µM), inactives show top-dose activity, negative = toxicity, actives largely listed as cytotoxic; hit rate 2% among 360,000;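 note: potency is the fitted concentration of half-maximal effect; 0% = DMSO wells and -100% = cell-free medium wells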
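Knockdown cells (IDH1KD HT-1080) received compounds 2 h after plating at 750 cells/well and were kept 48 h at 37 °C in 5% FBS RPMI. A CellTiter-Glo luminescence read gave % activity for curve fitting.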
HT1080-NT tox – kills 2HG-producing HT-1080-NT fibrosarcoma cells; hit rate 1.6% among 360,000; Potency, µM (highest dose often 46.1 µM), for inactives: top-dose activity, negative = less viability, most hits filed as cytotoxic; HT-1080-NT fibrosarcoma viability, CellTiter-Glo ATP luminescence, 48 h;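 note: NT is the 2HG producing partner of a matched IDH1 knockdown line; potency is the fitted concentration of half-maximal effect; 0% = DMSO-treated cells and -100% = media-only wells without cells; nearly all actives have a fitted effect of over 55% in size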
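Fibrosarcoma NT cells, 750 per well in 5% FBS RPMI, were exposed to compound for 48 hours. Viability: CellTiter-Glo luminescence.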
IL1B secr inh – inhibitors of inflammasome signaling (IL-1 beta secretion) | THP-1 LPS/ATP IL-1B secretion, AlphaLISA, 16 h; active compounds read low | activity change, % at 57.5 µM | hit rate 4.7% among 360,000 | AID 743279; in the data active = activity change below about -50%; inconclusive = mostly about -30% to -49%
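THP-1 cells pretreated 1 hr with compounds (up to 57.5 uM final), then stimulated with LPS (250 ng/mL final) plus ATP (1.25 mM final); secreted IL-1B measured by AlphaLISA after 16 hr, decreased signal indicating inhibition.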
DT40 TDP1 no CPT – qHTS for Inhibitors of human tyrosyl-DNA phosphodiesterase 1 (TDP1): qHTS in cells in absence of CPT; DT40 Tdp1-/- hTDP1 cells, no CPT, ATP luminescence, 48 h; Potency, µM (top dose mostly 46.2 µM), for the others: top-dose activity change, negative = growth inhibition, hits mostly inhibitors; hit rate 15% among 420,000; note: potency is the fitted concentration of half-maximal effect; nearly all actives have a fitted effect of over 55% in size
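Readout: luminescence from CellTiter-Glo after 30 min in the dark at RT. Cells: DT40 Tdp1-/- with stable hTDP1, 400/well. Exposure: compounds alone, ≥48 hr, 37 °C.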
The depositor's hits bear a star; ? = inconclusive; / = no result shown; [ ] = remark or other dose. Unless noted, calls come from the whole dose curve; as a rule, active = well fitted curve in the direction sought with a large enough effect; inconclusive = small, poorly fitted or top-dose-only effect, or another doubt; inactive = no such curve, though single readings can be large; an effect the other way counts as inactive or inconclusive. Unless noted, % is set by controls: 0 for no effect and ±100 for the full control effect.

SMILES	TDP1 cell CPT	HT1080 IDH1KD tx	HT1080-NT tox	IL1B secr inh	DT40 TDP1 no CPT
CC1CCN(C(=O)c2ccc(N3CCOCC3)c([N+](=O)[O-])c2)CC1	-30%	2%	2%	-4	?
COc1ccccc1CNC(=O)CCc1ccccc1	?	4%	4%	5	18µM*
O=C(CN1CCCC1)Nc1c(Cl)cccc1Cl	44%	0%	0%	8	17%
COC(=O)C(Cc1ccc(OC(=O)c2ccccc2C)cc1)N1Cc2ccccc2C1=O (centres undefined)	?	-6%	-5%	0	18µM*
O=C(c1ccc2c(c1)N(Cc1ccccc1F)C(=O)c1ccccc1S2=O)N1CCCCC1 (centres undefined)	-22%	/	/	/	-11%
O=C(COc1ccccc1-c1ccccc1)NCc1cccc(Cl)c1	21µM*	0%	-4%	23	?
CCOCCN1CCN(C2c3ccccc3CSc3ccccc32)CC1 (centres undefined)	?	?	?	-74*	?
COc1cc(OC)c2c(=O)cc(-c3ccccc3)oc2c1	21µM*	0%	-4%	-23	?
CCc1ccccc1NC(=O)c1sc2nc(C)cc(C)c2c1N	18µM*	-4%	-17%	?	?
CCOC(=O)N1CCN(C(=O)CN(c2ccc(C)cc2C)S(=O)(=O)c2ccccc2)CC1	0%	/	/	/	-21%
COc1ccc(CN2CCC3CC2c2cc(Cl)ccc23)cc1 (centres undefined)	18µM*	-1%	-7%	11	18µM*
COc1cccc(N2CCN(C(=O)c3oc4ccccc4c3NC(=O)Cc3ccc(OC)c(OC)c3)CC2)c1	16µM*	-1%	-6%	-10	?
OC[C@@H]1CN(Cc2ccc(-c3ccccc3)cc2)C[C@H](n2cnc3c(NC4CCC4)ncnc32)O1	4.1µM*	16µM*	13µM*	-18	4.1µM*
CCOc1ccc(NC(=O)CN(C)C(=O)c2cn(-c3ccc(C)cc3)nc2-c2cccc(OC)c2)cc1OCC	?	-2%	-4%	-4	?
O=S(=O)(c1ccc(NC(=S)N2CCN(c3ccccc3F)CC2)cc1)N1CCOCC1	?	-24%	-1%	?	18µM*
Cc1ccc(CS(=O)Cc2ccc(C(=O)NC3CCCC(C)C3C)o2)cc1 (centres undefined)	21µM*	-1%	-4%	-4	?
NC(=NCCc1ccccc1)NS(=O)(=O)c1ccccc1	-15%	11%	17%	-4	-28%
CN(C)c1ncc2nc(-c3ccc(F)cc3)c(=O)n(C)c2n1	0%	/	/	/	5%
COc1cc(OC)c(N(C)S(=O)(=O)c2cccc(C(=O)OCC(=O)N(C)C3CCCCC3)c2)cc1Cl	?	3%	3%	1	?
CC(C)c1ccc2oc(-c3ccc(NC(=O)c4ncn[nH]4)cc3)nc2c1	?	?	-3%	1	?
COc1cccc(-c2nc(NC3CC3)c3ccccc3n2)c1	16µM*	/	/	/	21µM*
CCCCOc1ccc(C(=O)N2CCCCCC2)cc1	-12%	-10%	-1%	17	-23%
COc1ccccc1NC(=O)COc1ccccc1	-25%	-5%	2%	-10	-21%
COc1cc(NC(=O)c2ccc(-c3ccc(Br)cc3)o2)ccc1NC(=O)C(C)C	15µM*	-8%	-6%	0	18µM*
O=C(COC(=O)/C=C/c1ccccc1[N+](=O)[O-])NC(=O)NC1CCCC1	2%	0%	5%	3	-4%
SMILES	TDP1 cell CPT	HT1080 IDH1KD tx	HT1080-NT tox	IL1B secr inh	DT40 TDP1 no CPT
O=C(Nc1ccncc1)C1CCN(S(=O)(=O)c2c(Cl)cccc2Cl)CC1	?	1%	-1%	21	18µM*
Cc1ccc(S(=O)(=O)N(C)c2ccc(OC(=O)c3cccs3)cc2)cc1	-28%	-9%	2%	-14	?
CC1CC(C)CN(C(=O)CCNS(=O)(=O)c2ccc3c(c2)CCC(=O)N3)C1 (centres undefined)	-10%	15%	20%	-5	-2%
O=C(c1csnn1)N1CCC2(CC1)CN(c1ccccc1)C2	16µM*	/	/	/	?
CCOc1ccccc1NC(=O)CN1CCC(NC(=O)Nc2ccccc2)CC1	?	-5%	3%	16	?
CCN(CC)C(=O)/C(C#N)=C/c1cc(O)c(O)c([N+](=O)[O-])c1	-18%	/	/	/	-19%
c1ccc(CSc2ccc3nnc(-c4ccccn4)n3n2)cc1	?	-15%	9%	25	21µM*
CCN(CC)S(=O)(=O)c1ccc(-c2cn3ccccc3n2)cc1	?	-3%	-5%	-27	15µM*
CC[n+]1c(/C=C/c2ccc(OC)c(OC)c2)ccc2ccccc21	?	5%	11%	16	?
Cc1cccc(C(=O)Nc2ccc(NC(=O)Cc3ccc(Cl)cc3)cc2)c1	-5%	6%	0%	-4	-3%
O=C(NNc1c2ccccc2nc2ccccc12)c1ccc(O)cc1O	?	?	?	-51*	16µM*
Cc1ccc(C(=O)NNC(=O)c2ccccc2)cc1S(=O)(=O)N1CCCCC1	-2%	4%	7%	8	-29%
CSc1nnc(NC(=O)c2nc(S(=O)(=O)Cc3ccccc3F)ncc2Cl)s1	2.9µM*	21µM*	?	-101*	-84%
COc1cn(CC(=O)Nc2ccc(C)cc2C)c(CN2CCCCC2)cc1=O	13%	/	/	/	-13%
O=c1cc2nc(-c3ccccc3)nc(SCc3cccc(Br)c3)n2[nH]1	?	/	/	/	9.2µM*
COc1cc(OC)c(N(C)S(=O)(=O)c2cccc(C(=O)NC(C)C3CC4CCC3C4)c2)cc1Cl (centres undefined)	18µM*	-2%	4%	18	23µM*
CNc1ncnc2ccc(-c3ccccc3C)cc12	13µM*	/	/	/	23µM*
O=C(NC(=S)NNC(=O)c1ccccc1O)c1cccs1	23µM*	-21%	?	20	26µM*
Cc1ccccc1-c1ccc2ncnc(NCCN3CCOCC3)c2c1	5.8µM*	/	/	/	7.3µM*
O=c1cc(N2CCOCC2)cnn1-c1ccccc1	5%	7%	19%	-3	-7%
CS(=O)(=O)c1ccc(C(=O)OCC(=O)Nc2ccc(OC(F)(F)F)cc2)cc1[N+](=O)[O-]	8.9µM*	/	/	/	10µM*
